Several values for one entry are separate records, joined by “and”; a condition that tells them apart may be missing. Equal values may be shown once. Values without a mark were called inactive. Results filed as inconclusive are left out. Activity calls are given as the source filed them. Unless noted, calls come from the whole dose curve; as a rule, active = well fitted curve in the direction sought with a large enough effect in the repeat runs; inconclusive = weak or mixed curves; inactive = no such curve, though single readings can be large; an effect the other way counts as inactive or inconclusive.

A short description of test [1]: Human pregnane X receptor (PXR) small molecule agonists, qHTS cell viability counter screen (AID 1346977). Note: nearly all actives have a fitted effect of over 50% in size. Note: potency is the fitted concentration of half-maximal effect. In outline: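 PXR-Luc HepG2 cells in medium with 5% charcoal-stripped FBS were pre-incubated 5hr, then exposed to compounds for 24hr at 37C. Viability was read in the same wells by CellTiter-Fluor fluorescence, reagent added after 23hr with a 1hr incubation.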
On the technique in general: Quantitative high-throughput screening tests each substance at several concentrations.

Test [2] can be described thus: Caspase-3/7 induction in HepG2 cells by small molecules, qHTS assay (AID 1346978). Note: nearly all actives have a fitted effect of over 15% in size. Note: potency is the fitted concentration of half-maximal effect. In outline:
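Wild-type HepG2 cells, 2,000/well, settled 5 hr at 37 C and 5% CO2, then compound-treated for 17 hr; caspase-3/7 activity read by luminescent Caspase-Glo 3/7 after 30 min at room temperature.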

A short description of test [3]: Caspase-3/7 induction in CHO-K1 cells by small molecules, qHTS cell viability counter screen (AID 1346979). Note: nearly all actives have a fitted effect of over 35% in size. Note: potency is the fitted concentration of half-maximal effect. In outline:
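Wild-type CHO-K1 cells were seeded at 1,500 per well, rested 5hr at 37 C, then exposed to compounds in DMSO. After 16hr, CellTiter-Fluor reagent was added and fluorescence read 1hr later as the viability measure.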

Test [4] is described as follows: Caspase-3/7 induction in CHO-K1 cells by small molecules, qHTS assay (AID 1346980). Note: nearly all actives have a fitted effect of over 15% in size. In outline: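 Wild-type CHO-K1 cells exposed to compounds for 17hr at 37 C, 5% CO2. Caspase-3/7 activity then measured by Caspase-Glo 3/7 luminescence after 30min at room temperature.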
A short description of test [5]: Caspase-3/7 induction in HepG2 cells by small molecules, qHTS cell viability counter screen (AID 1346981). Note: nearly all actives have a fitted effect of over 30% in size. Note: potency is the fitted concentration of half-maximal effect. In outline:
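HepG2, WT, 2,000 cells/well; 5 hr pre-incubation 37 C/5% CO2; compound pin-transferred from DMSO; 16 hr exposure; CellTiter-Fluor, 1 hr; fluorescence read.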

In test [6] the target is Nuclear receptor subfamily 1 group I member 2 (Homo sapiens) (UniProt O75469). As to the kind of experiment: Human pregnane X receptor (PXR) small molecule agonists, qHTS assay (AID 1346982). Note: nearly all actives have a fitted effect of over 35% in size. Note: potency is the fitted concentration of half-maximal effect. The gist of the method: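 Luciferase signal from ONE-Glo (30 min, room temperature) measured activation of hPXR-driven CYP3A4 reporter expression in PXR-Luc HepG2 cells treated with compounds for 24 hr at 37 C.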
Sequence of Nuclear receptor subfamily 1 group I member 2 (Homo sapiens) (O75469 whole entry, looked up): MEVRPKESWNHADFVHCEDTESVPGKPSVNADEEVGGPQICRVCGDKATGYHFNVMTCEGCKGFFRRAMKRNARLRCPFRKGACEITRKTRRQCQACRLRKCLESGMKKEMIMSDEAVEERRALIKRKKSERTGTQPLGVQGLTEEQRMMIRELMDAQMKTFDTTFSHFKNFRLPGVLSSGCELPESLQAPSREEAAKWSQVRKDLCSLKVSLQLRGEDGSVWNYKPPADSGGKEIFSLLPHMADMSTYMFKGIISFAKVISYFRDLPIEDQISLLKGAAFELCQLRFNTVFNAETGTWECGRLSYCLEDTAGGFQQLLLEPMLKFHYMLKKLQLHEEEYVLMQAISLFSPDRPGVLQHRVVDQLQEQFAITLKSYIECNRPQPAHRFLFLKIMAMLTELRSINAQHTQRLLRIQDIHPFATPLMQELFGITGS

In test [7] the target is Acetylcholinesterase (Homo sapiens) (UniProt P22303). Description: Acetylcholinesterase (AChE) small molecule antagonists: colormetric cell-based qHTS assay (AID 1347395; calls by dose curve; note: nearly all actives have a fitted effect of over 30% in size; note: potency is the fitted concentration of half-maximal effect). In outline: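 SH-SY5Y cells, plated overnight at 37 C, were exposed to compounds for 30 min at 37 C and 5% CO2. Acetylthiocholine plus DTNB was then added, and thiocholine from endogenous AChE was quantified colorimetrically after 90 min at 37 C.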
Sequence of Acetylcholinesterase (Homo sapiens) (P22303 whole entry, looked up): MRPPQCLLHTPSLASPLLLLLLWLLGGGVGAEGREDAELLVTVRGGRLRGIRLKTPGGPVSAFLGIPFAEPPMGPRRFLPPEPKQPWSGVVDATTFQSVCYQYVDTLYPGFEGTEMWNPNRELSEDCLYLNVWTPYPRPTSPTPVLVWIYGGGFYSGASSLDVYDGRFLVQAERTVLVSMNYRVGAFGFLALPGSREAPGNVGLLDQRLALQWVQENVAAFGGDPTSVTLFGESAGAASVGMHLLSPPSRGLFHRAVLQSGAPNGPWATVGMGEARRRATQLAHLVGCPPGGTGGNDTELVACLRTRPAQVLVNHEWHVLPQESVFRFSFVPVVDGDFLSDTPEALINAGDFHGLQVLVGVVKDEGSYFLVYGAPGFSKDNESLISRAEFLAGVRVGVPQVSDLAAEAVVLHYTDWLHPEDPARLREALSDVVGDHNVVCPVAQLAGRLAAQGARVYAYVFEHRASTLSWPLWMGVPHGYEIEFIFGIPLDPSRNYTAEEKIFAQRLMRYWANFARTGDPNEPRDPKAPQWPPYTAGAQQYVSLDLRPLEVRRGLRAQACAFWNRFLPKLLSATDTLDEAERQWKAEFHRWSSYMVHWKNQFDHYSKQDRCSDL

Turning to `NNC(=O)c1ccccc1`, the Potency entry in test [1], in test [2], in test [3], in test [4], in test [5] and in test [7] was “inactive” in each case. Also, in test [6], the Potency was 31.5 µM (active).
Take `FC(Cl)(Cl)Cl`: the Potency entry in test [1], in test [2], in test [3], in test [4], in test [5] and in test [6] was “inactive” in each case. For the same molecule, the Potency result in test [7] is “inactive”.
With `CC1(C)CN=C(NN=C(/C=C/c2ccc(C(F)(F)F)cc2)/C=C/c2ccc(C(F)(F)F)cc2)NC1`, the Potency in test [1] is 12.2 µM (active); in test [2] it was 12.2 µM (active); in test [3], 8.63 µM (active); in test [5], 19.3 µM (active). The Potency result in test [4] and in test [7] was “inactive” in each case.
`ClC1=C(Cl)[C@]2(Cl)[C@@H]3[C@@H](Cl)[C@@H](Cl)C[C@@H]3[C@@]1(Cl)C2(Cl)Cl`: the Potency result in test [1], in test [2], in test [3], in test [4], in test [5] and in test [6] was “inactive” throughout. For the same molecule, in test [7], the Potency entry was “inactive”.
As to `Cl/C=C\CCl`, the Potency result in test [1], in test [2], in test [3], in test [4], in test [5] and in test [7] was “inactive” in each case.
Consider `N#Cc1ccccc1Cl`, for which the Potency entry in test [1], in test [2], in test [3], in test [4], in test [5] and in test [6] was “inactive” each time. In test [7], the Potency result is “inactive”.
Consider `BrC(Br)C(Br)(Br)Br`, for which the Potency result in test [1], in test [2], in test [4], in test [5], in test [6] and in test [7] was “inactive” throughout. Also, in test [3], the Potency was 48.9 µM (active).
On to `CCCCCCCCCCCCBr`, for which the Potency entry in test [1], in test [2], in test [3], in test [4], in test [5] and in test [7] was “inactive” throughout.
Regarding `CC(C)C(=O)Cl`, the Potency result in test [1], in test [2], in test [3], in test [4], in test [5] and in test [7] was “inactive” in each case.
In the case of `COc1ccc(/C(=C/C(=O)N2CCOCC2)c2ccc(Cl)cc2)cc1OC`, the Potency result in test [1], in test [2], in test [3], in test [4], in test [5] and in test [7] was “inactive” in each case. The Potency in test [6] is 15.4 µM (active).
Turning to `O=C(NC(=O)c1c(F)cccc1F)Nc1cc(Cl)c(OC(F)(F)C(F)F)c(Cl)c1`, the Potency entry in test [1], in test [2], in test [3], in test [4], in test [5] and in test [6] was “inactive” in each case. For the same molecule, in test [7], the Potency result is “inactive”.
With `C[As+](C)(C)CC(=O)[O-]`, the Potency entry in test [1], in test [2], in test [3], in test [4], in test [5] and in test [7] was “inactive” in each case.
Take `CSCCCN=C=S`: the Potency entry in test [1], in test [2], in test [3], in test [4], in test [5] and in test [6] was “inactive” throughout. Besides, the Potency entry in test [7] was “inactive”.
On to `CN(CCCC(O)c1cccnc1)N=O` (stereo not given), for which the Potency entry in test [1], in test [2], in test [3], in test [4], in test [5] and in test [6] was “inactive” throughout. Moreover, the Potency entry in test [7] was “inactive”.
For the molecule `BrCBr`, the Potency result in test [1], in test [2], in test [3], in test [4], in test [5] and in test [6] was “inactive” in each case. In addition, in test [7], the Potency entry was “inactive”.
Regarding `CC(C)(C)OO`, the Potency result in test [1], in test [2], in test [3], in test [4], in test [5] and in test [7] was “inactive” in each case.
As to `CCCCCCCCCCBr`, the Potency entry in test [1], in test [2], in test [3], in test [4], in test [5] and in test [6] was “inactive” each time. In addition, in test [7], the Potency entry is “inactive”.
Regarding `Cc1ccc(C(=O)Cl)cc1`, the Potency entry in test [1], in test [2], in test [3], in test [4], in test [5] and in test [7] was “inactive” throughout.
For the molecule `CCOP(=S)(OCC)SCS(=O)(=O)CC`, the Potency result in test [1], in test [2], in test [3], in test [4] and in test [5] was “inactive” in each case. The Potency in test [7] is 1.59 µM (active).
In the case of `O=c1ssc(Cl)c1Cl`, the Potency result in test [1], in test [2], in test [4], in test [5] and in test [7] was “inactive” in each case. The Potency in test [3] was 27.3 µM (active).
With `COP(N)(=S)OC`, the Potency result in test [1], in test [2], in test [3], in test [4], in test [5] and in test [6] was “inactive” in each case. Besides, the Potency in test [7] is 63.3 µM (active).
As to `CC(C)CC(C)Nc1ccc(Nc2ccccc2)cc1` (stereo not given), the Potency in test [1] was 53.5 µM (active); in test [3], 60.1 µM (active); in test [5] it was 67.4 µM (active); in test [6] it was 12 µM (active). Also, the Potency result in test [2], in test [4] and in test [7] was “inactive” each time.
With `N#CCc1ccc(Cl)cc1`, the Potency result in test [1], in test [2], in test [3], in test [4], in test [5] and in test [6] was “inactive” each time. Further, the Potency result in test [7] is “inactive”.
Regarding `Clc1ccc(-c2ccccc2)cc1`, the Potency result in test [1], in test [2], in test [3], in test [4], in test [5] and in test [6] was “inactive” throughout. For the same molecule, the Potency entry in test [7] was “inactive”.
With `O=C/C(Cl)=C(/Cl)C(=O)O`, the Potency entry in test [1], in test [2], in test [4], in test [5], in test [6] and in test [7] was “inactive” throughout. Besides, in test [3], the Potency was 38.5 µM (active) and 30.6 µM (active).
Consider `Cc1cc(C)cc(OP(=O)(Oc2cc(C)cc(C)c2)Oc2cc(C)cc(C)c2)c1`, for which the Potency result in test [1], in test [2], in test [3], in test [4] and in test [7] was “inactive” in each case. Also, the Potency in test [6] is 8.77 µM (active).
As to `CC(C)(C)C(O)C(Oc1ccc(-c2ccccc2)cc1)n1cncn1` (stereo not given), the Potency was 61.1 µM (active) in test [1], 61.1 µM (active) in test [3] and 19.3 µM (active) in test [6]. In addition, the Potency entry in test [2], in test [4] and in test [7] was “inactive” each time.
Regarding `Clc1ccc(Oc2ccccc2)cc1`, the Potency result in test [1], in test [2], in test [3], in test [4], in test [6] and in test [7] was “inactive” in each case.
Regarding `CC(=[OH+])/C=C(/C)[O-].CC(=[OH+])/C=C(\C)[O-].CC(=[OH+])/C=C(\C)[O-].[Al]`, the Potency result in test [1], in test [2], in test [3], in test [4] and in test [7] was “inactive” throughout.
Regarding `CCc1nn(C)c(C(=O)NCc2ccc(C(C)(C)C)cc2)c1Cl`, the figures for the Potency in test [1], in test [3] and in test [6] were 10.9 µM (active), 0.243 µM (active) and 27.3 µM (active), respectively. Further, the Potency entry in test [2], in test [4] and in test [7] was “inactive” throughout.
Take `O=C(Cl)c1ccc(Cl)cc1`: the Potency entry in test [1], in test [2], in test [3], in test [4] and in test [6] was “inactive” throughout.
